According to the supplement of paper PMC13380429:

How the values were obtained:
[1] = test system: Vero E6 infected with SARS-CoV-2; test: inhibition of SARS-CoV-2 cytopathic effect; higher = more antiviral protection, active = above 15; details: 48 h
[2] = test system: Vero E6 infected with SARS-CoV-2; test: morphology score (similarity to uninfected cells); higher = more like uninfected cells; details: 24 h

| Compound | inhibition of SARS-CoV-2 cytopathic effect ([1]; 1 nM) | inhibition of SARS-CoV-2 cytopathic effect ([1]; 8.33 nM) | inhibition of SARS-CoV-2 cytopathic effect ([1]; 100 nM) | inhibition of SARS-CoV-2 cytopathic effect ([1]; 833.33 nM) | inhibition of SARS-CoV-2 cytopathic effect ([1]; 10000 nM) | morphology score [2] |
| --- | --- | --- | --- | --- | --- | --- |
| C[N+](C)(C)CC(=O)O [betaine] | -1.71% (inactive) | -0.6% (inactive) | 0.16% (inactive) | 1.31% (inactive) | -1.65% (inactive) | – |
| CN1CC2c3ccccc3Oc3ccc(Cl)cc3C2C1 (stereo unspecified) [asenapine] | 1.23% (inactive) | -0.6% (inactive) | 1.72% (inactive) | -0.01% (inactive) | 6.35% (inactive) | – |
| CNC(=O)c1ccc(Nc2ncc(C(F)(F)F)c(NCc3nccnc3N(C)S(C)(=O)=O)n2)cc1 [defactinib] | -2.21% (inactive) | -4.25% (inactive) | -0.22% (inactive) | -2.59% (inactive) | -4.28% (inactive) | – |
| O=C(O)C[C@H](O)C(=O)O [malic-acid] | -0.21% (inactive) | -2.53% (inactive) | -1.2% (inactive) | 3.51% (inactive) | 1.76% (inactive) | – |
| C=C1/C(=C\C=C2/CCC[C@]3(C)[C@@H]([C@H](C)/C=C/C=C/C(O)(CC)CC)CC[C@@H]23)C[C@@H](O)C[C@@H]1O [seocalcitol] | -3.06% (inactive) | -2.2% (inactive) | -0.09% (inactive) | 1.95% (inactive) | 1.01% (inactive) | – |
| CC(=O)[C@H]1CC[C@H]2[C@@H]3CC=C4C[C@@H](OC(=O)CCC(=O)O)CC[C@]4(C)[C@H]3CC[C@]12C [pregnenolone-succinate] | 5.34% (inactive) | 3.1% (inactive) | 3.45% (inactive) | 5.79% (inactive) | 5.05% (inactive) | – |
| C[C@]12CC[C@H]3[C@@H](CCC4=CC(=O)CC[C@@]43C)[C@@H]1CC[C@@H]2O (10 µM) | – | – | – | – | – | -0.0371 |
| CCCCC(=O)OCC(=O)[C@]1(O)Cc2c(O)c3c(c(O)c2[C@@H](O[C@H]2C[C@H](NC(=O)C(F)(F)F)[C@H](O)[C@H](C)O2)C1)C(=O)c1c(OC)cccc1C3=O [valrubicin] | -0.61% (inactive) | 0.16% (inactive) | -0.18% (inactive) | 0.06% (inactive) | -1.25% (inactive) | – |
| CN1C[C@H](CNC(=O)OCc2ccccc2)C[C@@H]2c3cccc4c3c(cn4C)C[C@H]21 [metergoline] | -10.3% (inactive) | -6.82% (inactive) | -4.21% (inactive) | -6.12% (inactive) | -2.89% (inactive) | – |
